CF NFkB block = blocks PAF-induced NF-kB reporter in cystic fibrosis cells. KKLEB NF-kB-GFP reporter, GFP fluorescence overnight. inhibition, % at 5 µM. actives 0.86% (n = 360,000). AID 588850;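 active means at least 50% inhibition at 5 µM, scaled per plate between neutral and stimulator controls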;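 further: PAF is a Pseudomonas aeruginosa culture filtrate used as stimulus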
HIF-2a block = inhibitors of HIF-2a | 786-0 RCC cells HIF-2a reporter, luciferase luminescence, overnight | inhibition, % at 18.8 µM | actives 0.72% (n = 360,000);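 active means inhibition of the luminescence signal of 40% or more relative to plate controls, in a single-dose primary screen at 18.75 µM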
KKLEB cytotox = counter-screen for CF NF-kB inhibitors: cytotoxicity. KKLEB CF airway cells viability, ATPlite luminescence, overnight; stronger effect = lower value; cells stimulated with P. aeruginosa culture filtrate. activity change (cytotoxicity), % at 5 µM. actives 0.36% (n = 360,000). AID 602141;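 active means corrected activity change at or below -50% at 5 µM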
TRPM1 prom inh = reduces MITF-dependent TRPM1 promoter luciferase signal; SK-MEL-5 TRPM1 promoter luciferase, 24 h; inhibition, % at 12.5 µM; actives 0.83% (n = 330,000); AID 488899;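 active means mean inhibition across replicates of 60% or more, whatever share of single replicates reaches that level; inconclusive means some that reach 60%, reason not given; inactive means mean inhibition across replicates below 60%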
Peg3 prom inh = reduces Peg3 promoter-driven luciferase expression in HeLa | HeLa PEG-Prom luciferase reporter, luminescence, overnight | inhibition, % at 20 µM | actives 1.7% (n = 360,000);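 active means inhibition of at least 50% at 20 µM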
Shn3 3UTR inh = reduces Shn3 3'UTR luciferase signal in osteoblasts. Clone20 osteoblast Shn3 3'UTR firefly luciferase, 24 h. inhibition, % at 12.5 µM. actives 0.52% (n = 360,000). AID 588674;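 active means mean inhibition of at least 75% with every replicate also reaching 75%; inconclusive means mean inhibition at least 75% but some replicate below; inactive means mean inhibition below 75%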
Hits are given with their value; - = inactive; ? = inconclusive; . = no result shown. This is a sample that favours compounds with a hit; in the whole collection about 2.7% have one here.

SMILES | CF NFkB block | HIF-2a block | KKLEB cytotox | TRPM1 prom inh | Peg3 prom inh | Shn3 3UTR inh
COc1cccc(C(O)c2ncc(-c3ccc(Cl)cc3)[nH]2)c1 (configuration not stated) | - | - | - | . | - | -
CC1(C(=O)NS(=O)(=O)c2cccc(OC(F)F)c2)CCN1C(=O)c1ccccc1CCc1ccccc1 (configuration not stated) | - | - | - | . | - | -
COc1ccc(NC(=O)COc2cccc3c2CCNC3=O)cc1 | - | - | - | - | - | -
COc1ccc(NC(=O)Nc2ccc(F)c(F)c2)c(OC)c1 | - | - | - | 74 | - | -
Cc1ccccc1NNC(=O)C(=O)NNc1ccccc1C | - | - | - | - | - | -
COc1ccccc1N1CCN(c2ncnc3c2oc2ccccc23)CC1 | - | - | - | - | 57.5 | -
Cc1ccccc1Cn1cc(NC(=O)c2cc(-c3cccs3)on2)cn1 | - | - | -54 | - | - | -
COc1ccc(N2CCN(c3nc(NCCc4ccc(OC)c(OC)c4)nc(OC)n3)CC2)cc1 | - | - | - | - | 67 | -
O=C(NNC(=O)C(c1ccccc1)c1ccccc1)c1ccccn1 | - | - | - | - | - | 93.4
O=C(O)CC/C(=C\c1ccc(N2CCCC2)c([N+](=O)[O-])c1)c1nc2ccccc2s1 | - | - | - | - | - | -
COc1ccc(-n2c(=S)[nH]c3cc(C(=O)Nc4ccc(OC)c(OC)c4)ccc3c2=O)cc1 | - | - | -70 | - | - | -
Cc1ccc(Cl)cc1N1CCN(C(=O)C2CCC(=O)N(C3CCCCCC3)C2)CC1 (configuration not stated) | - | - | - | - | - | 86.5
CSc1ccccc1C(=O)OCC(=O)Nc1c(C)n(C)n(-c2ccccc2)c1=O | - | - | - | . | - | -
NC(Cc1ccc(C(F)(F)F)cc1)c1csc(NC(=O)NCCc2ccccc2)n1 (configuration not stated) | - | - | - | . | 108.7 | -
O=C(NCc1cn2ccccc2n1)C1CCC(=O)N(Cc2ccccc2F)C1 (configuration not stated) | - | - | - | - | - | -
CCOc1cc(N2CCOCC2)c(OCC)cc1NC(=O)CN1CCSC1=O | - | - | - | - | - | -
O=C(CSc1nnc(NC(=O)c2c(F)cccc2F)s1)NCc1ccc(F)cc1 | - | - | - | - | - | -
CCOC(=O)c1c(NC(=O)CSc2nc3ccc(OC)cc3[nH]2)sc2c1CC(C)(C)NC2(C)C | - | - | - | - | 90.6 | -
Cc1ccc2c(c1)sc(=NC(=O)C1CC1)n2C | - | - | - | - | - | -
COc1ccc(CC(N)c2csc(NC(=O)Nc3ccccc3C(C)C)n2)cc1 (configuration not stated) | - | - | - | . | 100.0 | -
C[C@@H]1NC(=O)N[C@@H]1CCCCCC(=O)O | - | - | -64 | - | - | -
Oc1ccc(C[C@H]2CNC(=S)N2CC2CCCN2C[C@H](Cc2ccccc2)N2C[C@H](Cc3ccc(O)cc3)N(CCc3ccccc3)C2=S)cc1 (some centres not stated) | - | - | - | - | 68.3 | -
NC(=O)NC(=O)COC(=O)/C=C/c1cccc(Br)c1 | - | - | - | - | - | -
Cc1sc(NC(=S)NC(=O)CCc2ccccc2)c(C(N)=O)c1C | 50 | - | - | - | - | -
NC(=O)c1nsc(C(=O)N(c2cccc(O)c2)C(C(=O)NC2CCCC2)c2ccc(Cl)cc2)c1N (configuration not stated) | - | - | - | - | - | -
SMILES | CF NFkB block | HIF-2a block | KKLEB cytotox | TRPM1 prom inh | Peg3 prom inh | Shn3 3UTR inh
COc1ccccc1NS(=O)(=O)c1cccc(C(=O)NNC(=O)c2ccc(O)c(Cl)c2)c1 | - | - | - | - | - | -
O=C(NC(=S)Nc1cccc(NC(=S)NC(=O)c2ccccc2)c1)c1ccccc1 | - | - | - | - | - | -
C[C@@H]1CN([C@@H](C)CO)C(=O)c2cc(NC(=O)Nc3ccc(F)cc3)ccc2O[C@@H]1CN(C)Cc1ccc(Oc2ccccc2)cc1 | - | - | - | - | 80.2 | ?
CC(Oc1ccc(Br)cc1)C(=O)Nc1nc(-c2ccccn2)cs1 (configuration not stated) | - | - | - | 67 | - | -
O=C(NNC1CC(=O)N(c2ccccc2)C1=O)c1ccc(COc2ccccc2Cl)o1 (configuration not stated) | - | - | - | - | - | -
COC(=O)/C(=C(/F)Sc1cc(C)c(O)c(C)c1)C(F)(F)F | - | - | - | - | 63.2 | -
O=C(O)C(Nc1nc(C(F)(F)F)nc2ccccc12)c1ccccc1 (configuration not stated) | - | - | - | - | - | -
NC(=O)N/N=C\c1cc(Br)ccc1O | - | - | - | - | - | -
CC(C)CCN(C(=O)c1ccncc1)c1c(N)n(Cc2ccccc2)c(=O)[nH]c1=O | - | - | - | - | - | -
CN(c1ccccc1)S(=O)(=O)c1ccc(Cl)nc1 | - | - | - | - | - | -
Fc1ccccc1COc1ccc(Br)cc1CNCc1ccncc1 | - | - | - | - | 55.6 | -
CC(C)c1ccc(OCc2cccc(C(=O)N/N=C/c3cccnc3)c2)cc1 | - | - | - | - | - | -
OC[C@@H]1CN(Cc2ccc(-c3ccccc3)cc2)C[C@H](n2cnc3c(NCc4ccc(F)cc4)ncnc32)O1 | - | - | - | . | - | 81
O=C(NCc1cccs1)c1nc2c(nnn2Cc2ccccc2Cl)c(=O)[nH]1 | 88.4 | 75.6 | -76.2 | 76.5 | 103.6 | -
COc1ccccc1OCC(O)Cn1c(=N)n(Cc2ccccc2)c2ccccc21 (configuration not stated) | - | - | - | - | - | 87
CN(C)CCCN(C(=O)c1ccc(S(=O)(=O)N2CCCCCC2)cc1)c1nc2cc3c(cc2s1)OCO3 | - | - | - | . | - | -
CC(C)N(Cc1nc(-c2ccc(Cl)cc2)no1)Cc1nccn1C | - | - | - | - | - | -
COc1cccc(COC(=O)Nc2ccccc2)c1OC | - | - | - | . | - | -
CN1CCN(CCCNC(=O)c2ccc3c(Cl)c4c(nc3c2)CCCC4)CC1 | - | - | - | - | 87 | -
O=C(Nc1ccc(OCC(F)(F)C(F)F)c(C(F)(F)F)c1)c1ccccc1O | - | - | -51 | 63 | - | -
CC(C)CCNCC(O)CON=C1c2ccccc2-c2ccccc21 (configuration not stated) | - | - | - | - | 107 | -
Cc1[nH]n(-c2ccccc2)c(=O)c1N=Nc1ccccc1O | - | - | - | - | - | 85.0
Cc1cccc2sc(NNC(=O)c3ccc(S(=O)(=O)N4CCc5ccccc5C4)cc3)nc12 | - | - | - | - | 61 | -
Cc1c(CNCCc2ccccc2Cl)c(C(=O)O)c(C)n1-c1ccccc1 | - | - | - | - | - | -
COc1cc2ccccc2cc1C(=O)Nc1sc2c(c1C(N)=O)CCN(C(C)C)C2 | - | - | - | - | 101 | -
COc1cc(N=Nc2ccc(C(=O)N(C)C)cc2)c(C)cc1N | - | - | - | - | - | -
